PubChem BioAssay AID1259343 (VanderVen Lab, College of Veterinary Medicine, Cornell …, 2017)
The whole screen tested about 6,200 compounds, of which about 2,900 (47%) were called active. Cut-off read from the data, not from the text of the source: active = inhibition above about 50%; inactive = the rest. So high a share suggests a set chosen from earlier hits. The list shows a part of the results.

Assay: Mycobacterium tuberculosis growth inhibition, primary screen (AID 1259343)
Conditions: inhibition: at 10 µM, stronger effect = higher value; outcome: 10 uM

| Compound | inhibition |
| --- | --- |
| COc1ccc(F)c(CN2CCCC(CO)(Cc3cccc(Cl)c3)C2)c1 (configuration not stated) | 31% (inactive) |
| c1ccc(CCc2nc(-c3ccncc3)no2)cc1 | inactive |
| CCc1ncc(CN2CCCC(C(=O)Nc3cccc(-c4ccc(F)cc4)c3)C2)cn1 (configuration not stated) | 77% (active) |
| FC(F)(F)c1cccc(Oc2ccc3c(C4CC4)noc3n2)c1 | 70.6% (active) |
| O=c1[nH]c(=S)[nH]nc1Cc1ccc(Cl)c(Cl)c1 | 96.8% (active) |
| O=C(Nc1ccc(-c2cscn2)cc1)C1CCCN(C(=O)c2cccs2)C1 (configuration not stated) | 58.2% (active) |
| CNc1ccc(-c2ccc(CC#N)cc2)cn1 | 38.5% (inactive) |
| COc1cc(C=Cc2ccc3ccccc3n2)cc(Cl)c1OC | 26.8% (inactive) |
| O=C(Nc1ccc(F)cc1F)N1CCC(Cc2ccc(C(F)(F)F)cc2)CC1 | 62.3% (active) |
| CN=c1scc(-c2ccccc2)n1N=Cc1ccccc1Br | 6.14% (inactive) |
| Cc1cnc(NC(=O)C(C)Oc2cccc(Cl)c2)s1 (configuration not stated) | 9.6% (inactive) |
| COC(=O)c1ccc(-c2noc(CN3CCC(C(O)c4cccs4)CC3)n2)cc1 (configuration not stated) | 16.3% (inactive) |
| CC1CC(C)(C)CC2(C1)NC(=O)N(c1ccccc1)N2 (configuration not stated) | 86.8% (active) |
| Cc1ccccc1OCC(=O)N1CCN(c2ncnc3c2nnn3-c2cccc(F)c2)CC1 | 67.9% (active) |
| Clc1ccc(-n2ncc3c2CCN(Cc2cc4c(cc2Cl)OCO4)C3)cc1 | 23.9% (inactive) |
| NC(=O)c1ccc2nc(-c3ccc(Oc4ccc(Cl)cc4)cc3)[nH]c2c1 | 64.4% (active) |
| O=C(O)CCN(Cc1ccco1)c1nc(-c2cccc(Br)c2)nc2ccccc12 | 2.99% (inactive) |
| OCC1(CCc2ccccc2)CCCN(Cc2cc3ccccc3o2)C1 (configuration not stated) | 23.5% (inactive) |
| c1csc(-c2noc(CN3CCCN(c4nc5ccccc5s4)CC3)n2)c1 | 91.6% (active) |
| N#Cc1ccc(C2C=C(c3ccc(Br)cc3)Nc3nc(C(F)(F)F)nn32)cc1 (configuration not stated) | 90.9% (active) |
| O=C(Nc1ccc(-c2cnc(C3CC3)o2)cc1)C1CCCC1 | -17.9% (inactive) |
| O=C(NCCc1ccccc1Cl)c1cccc2ccnn12 | 44.4% (inactive) |
| CC(Oc1ccc2cc(Br)ccc2c1)C(=O)NC(N)=O (configuration not stated) | 80.7% (active) |
| COc1ccc(Oc2ccc3c(C4CC4)noc3n2)c(F)c1 | 61.2% (active) |
| C=CCn1c(=NC(=O)c2ccc(OC)cc2)sc2cccc(OC)c21 | 39.7% (inactive) |
| CCN1CCc2c(sc(NC(=O)c3ccc(C(C)=O)cc3)c2-c2nc3ccccc3s2)C1 | 5.96% (inactive) |

| Compound | inhibition |
| --- | --- |
| c1ccc(CC[P+](c2ccccc2)(c2ccccc2)c2ccccc2)cc1 | 62.6% (active) |
| CN(C)P(=NC(=S)Nc1ccc(SC(F)F)cc1)(c1ccncc1)N(C)C | inactive |
| Cc1cc2nn(-c3ccc(C(C)C)cc3)nc2cc1N | 14.7% (inactive) |
| CCCc1cc(N2CC(C)CC(C)C2)n2nc3nc(C)cc(C)c3c2n1 (configuration not stated) | -1.46% (inactive) |
| COc1cccc(C=CC(=O)c2ccc(N3CCCC3=O)cc2)c1OC | 40% (inactive) |
| CCN(CC)[P+](N(C)Cc1ccco1)(N(CC)CC)N(CC)CC | 30.8% (inactive) |
| O=C(CSc1nn(-c2ccc(F)cc2)c(=S)s1)Nc1cc(F)ccc1F | -1.19% (inactive) |
| O=C(NCCc1ccc(Cl)s1)c1ccc(Cl)o1 | 79.6% (active) |
| CC1CC1C(=O)NC(C)C12CC3CC(CC(C3)C1)C2 (configuration not stated) | 55.2% (active) |
| CC1(C)CN=c2s/c(=C\c3ccc(Cl)cc3)c(=O)n2C1 | 31.2% (inactive) |
| Cc1cc(C)n(C(C)CNS(=O)(=O)c2ccc(C)c(C)c2)n1 (configuration not stated) | -27.8% (inactive) |
| CCCc1nc2oc3cc(OC)ccc3c(=O)c2c(=O)n1CCc1ccccc1 | 4.8% (inactive) |
| NCCOc1ccc(C23CC4CC(CC(C4)C2)C3)cc1 | -5.79% (inactive) |
| O=C(NCC1CCCCO1)c1cc(COc2c(F)cccc2F)on1 (configuration not stated) | 65.1% (active) |
| N#Cc1ccc(Nc2ccc(OC3CCCC3)cc2)nc1 | 93.4% (active) |
| CCCC1=NN(C(C)=O)C(C(=O)NCCCN2CCCCC2C)O1 (configuration not stated) | -9.23% (inactive) |
| COCc1[nH]n2c(=O)c(Cl)c(C)nc2c1-c1ccc(C)cc1 | 98.7% (active) |
| Clc1ccc(Cn2ncc3c(N4CCCCC4)ncnc32)cc1 | 67.1% (active) |
| O=C(O)c1ccc2c(c1)C1C=CCC1C(c1ccc(Br)cc1)N2 (configuration not stated) | 66.8% (active) |
| C=C(NC(=O)C(=C)NC(=O)c1csc(C2=NC3c4csc(n4)C4NC(=O)c5csc(n5)C(C(C)(O)C(C)O)NC(=O)C5CSC(=N5)C(=CC)NC(=O)C(C(C)O)NC(=O)c5csc(n5)C3(CC2)NC(=O)C(C)NC(=O)C(=C)NC(=O)C(C)NC(=O)C(C(C)CC)NC2C=Cc3c(C(C)O)cc(nc3C2O)C(=O)OC4C)n1)C(N)=O (configuration not stated) | 95.4% (active) |
| COc1ccc(C(C)NC(=O)c2ccco2)cc1F (configuration not stated) | 15.9% (inactive) |
| C(=NNC1=Nc2cccc3cccc1c23)c1ccccc1 | 15.1% (inactive) |
| S=C(SC1OCCOC1SC(=S)N1CCOCC1)N1CCOCC1 (configuration not stated) | 99.8% (active) |
| O=c1c(Oc2ccc(F)cc2)coc2cc(O)ccc12 | 103% (active) |
| O=C(O)c1cccc(=O)n1CCOc1ccccc1Cl | 53.1% (active) |
| O=C(Nc1cc(F)ccc1F)c1ccc(NC(=O)C2CC2)s1 | 23.9% (inactive) |

| Compound | inhibition |
| --- | --- |
| O=C(Nc1ccsc1C(=O)O)c1ccc(Br)cc1 | 82.5% (active) |
| O=c1cc(-c2ccc(F)cc2)[nH]n1-c1nc2ccccc2[nH]1 | 75.6% (active) |
| O=S(=O)(CCN1CCc2ccccc2C1)Oc1ccc(Br)cc1 | 98.6% (active) |
| CCCCOc1ccc(C(=O)Nc2cc(C)nn2-c2nc(C)c(C)c(=O)[nH]2)cc1 | 16.8% (inactive) |
| CC(=O)C1=C(C(F)(F)F)N(C)C(=S)N(C)C1c1ccccc1 (configuration not stated) | 70% (active) |
| COC(=O)c1cnc(NC(=O)c2cc(F)cc(Br)c2)s1 | 19.9% (inactive) |
| O=C(CCl)Nc1ncc(Cc2ccccc2Cl)s1 | 92.7% (active) |
| CC(C)c1ccc(O)c(NC(=S)NC(=O)c2cncc(Br)c2)c1 | 99.5% (active) |
| CN(C)S(=O)(=O)c1ccc(CNc2cc(F)ccc2Cl)o1 | -3.01% (inactive) |
| CN(C)C(=O)CSCC(=O)O | -0.78% (inactive) |
| O=C1CNC(=S)N1c1ccc(Cl)cc1 | -2.04% (inactive) |
| O=S(=O)(Nc1nc2ccccc2nc1OCC(F)(F)F)c1cccs1 | 71.9% (active) |
| CCOC(=O)c1nn(-c2ccccc2)c(=O)c2c(NC(=O)CCCCl)scc12 | 61.2% (active) |
| O=C(O)c1sc2cc(Cl)cc(Cl)c2c1Cl | 92.8% (active) |
| COc1ccc(Nc2ncnc3c2cnn3Cc2ccc(C)cc2)cc1 | 23.5% (inactive) |
| [O-]/[N+](Cc1ccccc1)=N/OCc1ccccc1 | 83.2% (active) |
| C/C(=N/OC(=O)c1ccc(-c2ccccc2)cc1)C(C)(C)C | 65.6% (active) |
| CCCc1cc(=O)[nH]c(-n2nc(C)cc2NC(=O)c2ccco2)n1 | 100% (active) |
| Cc1cccc(CN2CCC(C(=O)Nc3cccc(-c4cccc(F)c4)c3)CC2)n1 | 76.4% (active) |
| O=S(=O)(c1ccc(Cl)s1)N1CCN(c2ccnc3cc(Cl)ccc23)CC1 | 9.81% (inactive) |
| CN(C)CCNc1cc(-c2ccccc2)nc2c(-c3ccccc3)cnn12 | 70.7% (active) |
| COc1ccc(OCCCOc2ccc([N+](=O)[O-])cc2Cl)cc1 | 37.7% (inactive) |
| Cc1cccc(C(=O)N2N=C(c3ccccc3)CC2(O)C(F)(F)F)c1O (configuration not stated) | 49.1% (inactive) |
| CC(C)(C)c1cc2nc(C(=O)O)cc(-c3cccc(F)c3)n2n1 | 64.4% (active) |
| CCNc1nc(=S)[nH]c2ccccc12 | -44.3% (inactive) |
| CC(C)Cc1ccc(-c2csc(NC(=O)C3COCCO3)n2)cc1 (configuration not stated) | 90.5% (active) |

| Compound | inhibition |
| --- | --- |
| Clc1cc(CSc2nnnn2C2CCCC2)cc2c1OCCO2 | -23.6% (inactive) |
| Cc1cc(Oc2ccc(C(C)C)cc2)nc(SCc2ccc(F)c(F)c2)n1 | -1.84% (inactive) |
| OCCN(C=NC1=NN(c2cccc(C(F)(F)F)c2)CC1)CCO | 83.2% (active) |
| CCc1ccc(C(=O)NCc2cccc(C(=O)Nc3ccncc3)c2)o1 | 51.8% (active) |
| COc1ccc(CN(C)C(=O)NCC2Cc3ccccc3O2)cc1 (configuration not stated) | -43.1% (inactive) |
| CC(C)(CNC(=O)Nc1nc2c(s1)CCCC2)c1cccs1 | 1.49% (inactive) |
| O=C(NS(=O)(=O)c1ccc2c(c1)OCCCO2)c1ccc(F)cc1 | -7.16% (inactive) |
| O=C1c2ccccc2C(=O)c2c1oc1c3c(ccc21)OCN(C1CCCC1)C3 | 99.5% (active) |
| c1cc(NC2CCCCCCC2)cc(-c2cnco2)c1 | 71.3% (active) |
| Cc1cccc(-c2ccc(NC(=O)C3CCN(C(=O)CC4CCCC4)CC3)cc2)c1 | 89.3% (active) |
| CCCCc1ccc(Nc2nnc(SCC(=O)NCC)s2)cc1 | 83.3% (active) |
| CC(C)c1ccc(Nc2nccc3c2ncn3Cc2ccccc2)cc1 | 73% (active) |
| Cc1cc(OCCN2CCN(Cc3ccccc3)CC2)ccc1I | 88.7% (active) |
| N#CCc1cccc(C(=O)Nc2cc(F)cc(N3CCCC3)c2)c1 | 84.4% (active) |
| CN(Cc1ccc(Cl)c(Cl)c1)C(=O)c1csc(-c2cccs2)n1 | 56.2% (active) |
| CC(=O)NC(C)C(=O)Nc1cccc(Sc2ccccc2)c1 (configuration not stated) | 62.7% (active) |
| CCOc1nc(C#N)nc(N2CCOCC2)n1 | 22.3% (inactive) |
| CC(C)c1ccc(C(N)=S)cc1 | 99.7% (active) |
| c1ccc(Sc2c(-c3ccccc3)nc3sccn23)cc1 | 34.5% (inactive) |
| Cc1cc(CSc2nnc(-c3ccc(C(C)(C)C)cc3)o2)no1 | 85.8% (active) |
| C=CCSc1nc2sc(C(=O)O)c(C)c2c(=O)[nH]1 | 26.3% (inactive) |
| COc1ccc2c([N+](=O)[O-])c(-n3nnc4ccccc43)[nH]c2c1 | -24.2% (inactive) |
| Cc1cc(C=C2Sc3ccccc3N2C)cc(C)[n+]1-c1ccccc1 | 41.1% (inactive) |
| Cc1ccc(OCc2cc(C(=O)N(C)CCc3ccccc3)no2)cc1C | 93.7% (active) |
